Compound activity as filed in PubChem.
aSyn rescue: inhibitors of alpha-synuclein toxicity in yeast; 370,000 compounds, 0.14% hits; Yeast expressing alpha-synuclein, growth rescue, BacTiter-Glo, 24 h; Potency, µM (series often up to 46.1 µM), without a hit: at the top dose growth rescue (activation), usual class: activators; further: % of control where 0% means no effect; nearly all actives have a fitted effect of over 65% in size
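Screening used galactose-induced yeast with toxic alpha-synuclein levels, exposed to compound for 24 hr at 30 deg C. Cell growth, read with BacTiter-Glo luminescence, gave the measured signal.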
TDP43 rescue: rescues yeast growth from TDP-43 toxicity; TDP-43 expressing yeast growth rescue, BacTiter-Glo, 24 h; Potency, µM (top dose mostly 46.1 µM), without a hit: top-dose growth rescue (activation), most hits filed as activators; 410,000 compounds, 1.8% hits; further: % of control where 0% means no effect; nearly all actives have a fitted effect of over 50% in size
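Galactose-induced TDP-43 yeast, OD600=0.02, compound pinned; 24 hr, 30 deg C; BacTiter-Glo luminescence for growth. Inhibitors of TDP-43 toxicity read as activators.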
FUS suppressor: FUS proteinopathy suppression in yeast | AID 1347120 | Potency, µM (series often up to 76.6 µM), actives largely listed as activators | 390,000 compounds, 0.24% hits | S. cerevisiae FUS-expressing, growth rescue, OD600, 24 h;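 further: plate controls were DMSO vehicle for no effect and reference control for full effect; nearly all actives have a fitted effect of over 55% in size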
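Restored growth of FUS-toxic S. cerevisiae, read as 600 nm absorbance after 24 h at 30C in galactose medium (starting OD 0.005). Controls CP55940 and DMSO.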
Abeta yeast res: A-beta toxicity reversal in yeast; yeast expressing A-beta42, growth rescue, OD600, 48 h; response scale: 0% DMSO, 100% iron-clioquinol control; Potency, µM (top dose mostly 46.1 µM), usual class: activators; 410,000 compounds, 0.063% hits; AID 1347071; further: nearly all actives have a fitted effect of over 55% in size
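Yeast growth medium received pinned compounds, then yeast cells expressing toxic A-beta were added; plates incubated at 30 C for 48 hr. Growth read as absorbance at 600 nm, normalized to DMSO and equimolar FeCl3 plus clioquinol controls.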
The depositor's hits bear a star; i = inactive; u = inconclusive; x = no result given. Most compounds without a hit are left out; they make up all but 2.1% or so of the library. The call rests on the fitted dose curve; in most records, active means well fitted curve in the direction sought with a large enough effect; inconclusive means small, poorly fitted or top-dose-only effect, or another doubt; inactive means no such curve, though single readings can be large; an effect the other way counts as inactive or inconclusive. Potency means the concentration at half of the fitted maximal effect.

SMILES	aSyn rescue	TDP43 rescue	FUS suppressor	Abeta yeast res
CC(C)OC(=O)c1cc(Cl)c(=O)n(Cc2ccc(Cl)cc2Cl)c1	3%	25µM*	i	i
COC(=O)[C@]1(Cc2ccccc2)N[C@H](c2ccc(-c3cccc(Cl)c3)c(OC)c2)[C@@H]2C(=O)N(C)C(=O)[C@@H]21	3%	15%	14µM*	i
O=C1CC(=Nc2ccccc2)NN1c1ccccc1	12%	16µM*	13µM*	u
Cn1c(C(=O)Nc2ccccc2)cc2sccc21	6%	13µM*	i	i
CCCCNS(=O)(=O)/C=C/c1ccc(OC)cc1CNC(=O)OC(C)(C)C	x	x	i	x
O=C(NC1CCCCN(Cc2ccc(Cl)cc2)C1=O)c1ccc(F)c(F)c1 (stereo not drawn)	x	x	i	x
CCOC(=O)N1CCc2c(sc3c2c(=O)n(Cc2ccccc2)c(=O)n3Cc2ccccc2Cl)C1	x	6%	i	i
Cc1csc(NC(=O)c2ccc(COc3ccccc3)o2)n1	0%	22µM*	i	i
CN(/N=C/c1ccc([N+](=O)[O-])o1)c1ccccc1	6%	14µM*	i	i
CC(=O)OC[C@@H]1CN(Cc2cccc(C(F)(F)F)c2)C[C@H](n2cnc3c(NCc4ccco4)ncnc32)O1	3%	11µM*	u	i
CCOc1cccc(C2c3[nH]c4ccccc4c3CCN2C(=O)Cc2cccc(OCC)c2OCC)c1 (stereo not drawn)	x	23%	i	i
O=C1CCC[C@H]2C[C@H](NCc3cccc(I)c3)CC[C@]23CCCN13	x	x	i	x
CCCCCCCCCCCCCCCCOC(=O)N1CCN(/[N+]([O-])=N/Oc2ccc([N+](=O)[O-])cc2[N+](C)=O)CC1	-12%	x	x	x
O=C(Nc1nnc(-c2ccc(Cl)cc2)o1)c1nc2ccccc2s1	18µM*	u	i	i
Cc1ccc(S(=O)(=O)NCCC(=O)Nc2ccc(C)cc2C(=O)c2ccccc2)cc1	19%	22µM*	i	i
COc1ccc([C@H]2CC(=O)C=C(c3ccc(C)cc3)C2)cc1OC	4%	13µM*	i	i
COc1ccc(CNC(=O)/C=C/c2ccccc2[N+](=O)[O-])cc1	-1%	-16%	i	i
CCOC(=O)C1=C(C)OC(=Cc2ccccc2)C1=O	-1%	0%	i	i
Nc1cccc2nsnc12	-3%	-29%	i	i
C[C@H]1[C@@H](OC(=O)Nc2cc(Cl)ccc2Cl)CC[C@@]23CCCN2C(=O)CCC[C@@H]13	x	x	i	x
C(=C\c1ccc2ccccc2n1)/c1cccnc1	-21%	x	x	x
O=C(CSc1nnc(COc2ccc(Cl)cc2)n1Cc1ccco1)Nc1ccc2c(c1)OCO2	x	x	i	x
CCCCS(=O)(=O)c1oc(-c2cccs2)nc1S(=O)(=O)c1ccc(F)cc1	x	22µM*	i	i
CC1CCCN(CCCNC(=O)c2ccc3c(c2)N(Cc2cccc(Cl)c2)C(=O)c2ccccc2S3(=O)=O)C1 (stereo not drawn)	x	-3%	i	i
Cc1ccc(C)c(N2CCN(C(=O)CN3CCSc4ccccc43)CC2)c1	u	25µM*	i	u
SMILES	aSyn rescue	TDP43 rescue	FUS suppressor	Abeta yeast res
CC[C@@H]1C(c2ccc(F)cc2)=NN(c2ccc(Br)cc2)[C@H]1C(=O)N1CCOC1=O	23%	14µM*	i	i
COc1ccc(NC(=O)Cc2ccccc2)cn1	2%	25%	i	i
C=C1C(=O)[C@]23C[C@H]1CCC2[C@]1(C)CCC[C@@](C)(C(=O)O)C1C[C@@H]3O (stereo partly drawn)	u	u	i	i
C=CCNc1nc(-c2ccc(Cl)cc2)cs1	-13%	11µM*	i	i
O=c1[nH]nc(CNc2ccc(OC(F)(F)F)cc2)c2ccccc12	-5%	14µM*	i	i
COP(=O)(O)[C@@H](CC(C)C)NC(=O)OCc1ccccc1	x	x	i	x
CCc1ccc(NCc2cc3cc4c(cc3n(CC(=O)Nc3ccc(Cl)cc3)c2=O)OCO4)cc1	4%	11%	i	i
O=C(N/N=C/c1ccc(O)cc1)NC12CC3CC(CC(C3)C1)C2	-8%	11µM*	i	i
Cc1ccc(-n2c(C)nc3c(cnn3-c3ccc(C)c(C)c3)c2=O)cc1C	6%	u	i	i
